High-throughput results as filed in PubChem BioAssay.
Shown are actives, neighbours in structure and some others; about 7.3% of the full set was active somewhere.
ELG1 genotoxic = qHTS screen for small molecules that induce genotoxicity in human embryonic kidney (HEK293T) cells expressing luciferase-tagged ELG1 | HEK293T ELG1-luciferase reporter, luminescence, 16 h | Potency, µM (titrated, usually from 46 µM), for the others: at the top dose activity change, positive = activation, usual class: activators | actives 1.3% (n = 330,000) | AID 504466, 2011; further: % of control where 0% means no effect; nearly all actives have a fitted effect of over 60% in size
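Screening used a luciferase reporter fused to human ELG1 in HEK293T cells. Luminescence was read on a CCD plate imager after 16 hr exposure and 30 min ONE-Glo incubation.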
Luc counter = Counterscreen for Luciferase (Kinase-Glo TM) Inhibition | Luciferin 4-monooxygenase (Photuris pensylvanica), Q27757 | Kinase-Glo luciferase, ATP luminescence, 8 min | Potency, µM (doses to about 38.3 µM), inactives show top-dose activity change, negative = inhibition, usual class: inhibitors | actives 0.28% (n = 200,000) | AID 1379, 2008; further: on the % scale 0 is the no-effect control and ±100 the full control effect; nearly all actives have a fitted effect of over 60% in size
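Substrate mix (final 50 mM imidazole pH 7.2, 50 mM KCl, 7 mM MgCl2, 10 uM ATP, 0.01% Tween 20, 0.05% BSA) plus pin-tool compound, then Kinase-Glo detection mix; 8 min ambient, luminescence read.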
Rab9 promoter act = qHTS Assay for Rab9 Promoter Activators; Huh7 Rab9 promoter-luciferase reporter, luminescence, 24 h; Potency, µM (highest dose often 9.22 µM), for the others: at the highest dose activation, negative = inhibition, hits mostly activators; actives 2.8% (n = 320,000); further: % of control where 0% means no effect; nearly all actives have a fitted effect of over 60% in size
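Huh7 cells stably carrying Rab9 promoter–luciferase reporter, plated 1500 cells/well, compound added after 2 h and incubated 24 h at 37 °C; luciferase luminescence then read after 10 min with detection reagent.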
NPC1 prom act = qHTS Assay for NPC1 Promoter Activators; Huh7 NPC1 promoter luciferase reporter, 24 h; Potency, µM (titrated, usually from 9.22 µM), for the others: at the highest dose activation, usual class: activators; actives 2.4% (n = 320,000); further: % of control where 0% means no effect; nearly all actives have a fitted effect of over 60% in size
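Quantitative HTS used a cell-based reporter: Huh7 cells stably bearing the NPC1 promoter upstream of luciferase were treated with compounds for 24 h, and promoter activation was read as luminescence.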
SMN2 splice enh = qHTS Assay for Enhancers of SMN2 Splice Variant Expression; actives 2.8% (n = 210,000); Potency, µM (titrated, usually from 46.1 µM), without a hit: top-dose activity change, positive = activation, most hits filed as activators; HEK293 SMN2-luciferase splicing reporter, luminescence, 30-36 h; further: % of control where 0% means no effect; nearly all actives have a fitted effect of over 55% in size
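HEK293 cells carry an SMN2 minigene-luciferase reporter in which exon 7 inclusion puts luciferase in frame. Cells were seeded at 2000 cells/well, attached for 10-12 hours, then exposed to compounds for 30-36 hours at 37C before ONE-Glo luminescence.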
FLuc counter = qHTS profiling assay for firefly luciferase inhibitor/activator using purifed enzyme and Km concentrations of substrates (counterscreen for miR-21 project); actives 6.9% (n = 360,000); Potency, µM (titrated, usually from 57.5 µM), for inactives: top-dose activity change, negative = inhibition, usual class: inhibitors; purified FLuc, Km substrates, luminescence inhibition; AID 588342, 2011;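 further: plate controls were vehicle for no effect and reference inhibitor for full effect; nearly all actives have a fitted effect of over 55% in size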
Target sequence (P08659 whole entry, looked up): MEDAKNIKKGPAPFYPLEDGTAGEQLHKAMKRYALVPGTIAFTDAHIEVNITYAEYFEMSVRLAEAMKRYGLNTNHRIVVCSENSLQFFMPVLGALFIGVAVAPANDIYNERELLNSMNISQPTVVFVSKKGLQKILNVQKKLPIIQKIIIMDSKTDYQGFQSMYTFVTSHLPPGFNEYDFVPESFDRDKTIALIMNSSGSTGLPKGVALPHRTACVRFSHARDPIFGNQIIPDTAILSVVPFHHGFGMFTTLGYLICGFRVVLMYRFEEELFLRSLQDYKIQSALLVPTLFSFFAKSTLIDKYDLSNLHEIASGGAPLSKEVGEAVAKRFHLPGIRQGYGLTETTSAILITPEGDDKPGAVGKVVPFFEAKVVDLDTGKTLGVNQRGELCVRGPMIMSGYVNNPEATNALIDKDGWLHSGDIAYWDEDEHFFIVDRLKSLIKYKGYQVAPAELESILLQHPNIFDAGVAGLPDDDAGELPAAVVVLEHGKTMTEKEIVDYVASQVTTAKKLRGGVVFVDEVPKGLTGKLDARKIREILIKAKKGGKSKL
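Biochemical qHTS of compounds, final roughly 60 µM downward over six points, against 10 nM purified firefly luciferase using Km concentrations of substrates (10 uM D-luciferin, 10 uM ATP) in Tris acetate pH 7.5 buffer; luminescence output.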
Starred values were filed as active, the others as inactive; ? = inconclusive; · = not tested or not shown; [ ] = dose if it differs, or a comment. The call rests on the fitted dose curve; in most records, active means well fitted curve in the direction sought with a large enough effect; inconclusive means small, poorly fitted or top-dose-only effect, or another doubt; inactive means no such curve, though single readings can be large; an effect the other way counts as inactive or inconclusive. Potency means the concentration at half of the fitted maximal effect.

SMILES	ELG1 genotoxic	Luc counter	Rab9 promoter act	NPC1 prom act	SMN2 splice enh	FLuc counter
N/C(=N\OC(=O)c1ccccc1Cl)c1ccccn1	0.52µM*	11µM*	0.63µM*	0.35µM*	?	0.15µM*
CCOC(=O)c1sc(NC(=S)NC(=O)c2ccccc2)nc1C	?	-2%	-1%	-4%	?	?
Cc1cccc(-n2ncc3c(N4CCN(c5ccccc5)CC4)ncnc32)c1	·	·	·	·	·	-2%
Cc1ccc(C(=O)Nc2cccnc2)cc1S(=O)(=O)N1CCCCC1	-5%	0%	-3%	-1%	-7%	-15%
CN(C(=O)COC(=O)c1ccc(Cl)s1)C1(C#N)CCCCC1	1%	·	1%	-7%	·	19µM*
COC(=O)c1c(-c2cccc(C)c2)csc1NC(=O)C1CCCO1 (stereo unspecified)	2%	2%	3%	1%	-17%	?
Cc1c(CC(=O)NCCc2ccccc2)c(=O)oc2c(C)c3occ(C(C)(C)C)c3cc12	·	·	·	·	-1%	-2%
CC(=O)OC1CC[C@]2(C)C(CC(OC(C)=O)[C@]3(C)C2CC[C@@]2(C)C(c4ccoc4)OC(=O)C4O[C@]432)C1(C)C (stereo partly specified)	·	-2%	·	·	-15%	·
CCC(C)NS(=O)(=O)c1ccc(OCC(=O)Nc2ccc3c(c2)OCCO3)cc1 (stereo unspecified)	-1%	-2%	0%	-1%	-10%	1%
Cc1nc2nncn2c(NCc2ccc(Cl)cc2)c1C	·	·	·	·	-67%	-2%
Cc1ccc(NC(=S)N2CCC(c3ccc(C)cc3)C2)cc1 (stereo unspecified)	?	·	?	26%	·	15µM*
O=C(Nc1nnc(SCC(=O)N2CCCCC2)s1)c1ccc(F)cc1F	12%	·	18%	15%	·	8.5µM*
CC(=O)/C(C#N)=C1\NC(=O)C(Cc2ccc(C)c(C)c2)S1 (stereo unspecified)	-1%	-1%	11%	10%	?	21µM*
O=C(NCCCO)Nc1ccc2nc(-c3ccco3)c(-c3ccco3)nc2c1	2%	16%	7%	0%	-20%	11µM*
O=C1c2ccccc2C(=O)C1c1ccc2ccccc2n1	0.13µM*	-22%	1µM*	?	1µM*	0.17µM*
COc1ccc(-n2nc(C(=O)NCC(=O)N3CCN(c4cccc(Cl)c4)CC3)c3ccccc3c2=O)c(OC)c1	0%	·	-4%	-3%	·	7.6µM*
CN(C)c1ccc(CNC(=O)c2ccc(NC(=O)c3nsc4ccccc34)cc2)cc1	·	·	·	·	·	2.7µM*
COc1ccc(N2CCN(C(=O)c3cc4c(s3)CCCCC4)CC2)cc1	0%	·	-1%	3%	·	17µM*
CC(C)NC(=O)Cn1ccc2cc(S(=O)(=O)N3CCCCCC3)ccc21	·	·	·	·	·	4%
CC1N(C)c2cc(NC(=O)c3ccco3)c(P(=O)(Nc3ccc([N+](=O)[O-])cc3)N3CCOCC3)cc2C1(C)C (stereo unspecified)	-13%	0%	-26%	1%	-29%	6%
CCOC(=O)CSc1nc2ccc(NC(=O)CSc3nnnn3Cc3ccccc3)cc2s1	2%	8%	-3%	2%	2%	3%
O=C(NCc1cccs1)c1ccc(CSc2nc3cccnc3n2Cc2ccccc2F)cc1	·	·	·	·	·	-17%
CCOC(=O)c1c(C)n(-c2ccccc2)c2ccc(OC(=O)c3ccccc3)cc12	·	·	·	·	-33%	-8%
O=C(NCCc1ccccc1Cl)c1ccc2c(c1)nc1n2CCOC1	·	·	·	·	·	4.8µM*
Cc1cccc(CSc2cn(CC(=O)N3CCCC3)c3ccccc23)c1	·	·	·	·	·	15µM*
SMILES	ELG1 genotoxic	Luc counter	Rab9 promoter act	NPC1 prom act	SMN2 splice enh	FLuc counter
CCOC(=O)c1sc2cccc(F)c2c1S(=O)(=O)N1CCN(c2cccc(Cl)c2)CC1	·	·	·	·	·	-6%
CCCCN1C(=O)/C(=C/C=C2\SCCN2C)SC1=S	25%	-2%	3.2µM*	?	16µM*	13µM*
Clc1ccc2nc(N3CCCCC3)sc2c1	?	-10%	2.5µM*	1.4µM*	11µM*	2.7µM*
O=C(Cc1ccccc1F)Nc1ccc2c(c1)CCC2	15µM*	·	3.2µM*	2µM*	·	7.6µM*
COc1ccc(C(=O)NCCNC(=O)c2ccccn2)cc1	3%	·	-1%	-4%	·	2%
Cc1sc2nc(SCC(=O)Nc3ccc(S(=O)(=O)NCCCC(=O)O)cc3)[nH]c(=O)c2c1C	0%	·	-12%	-6%	·	17µM*
Cc1cc(C)n2nc(CNC(=O)c3cccc(Cl)c3)nc2n1	·	·	·	·	-10%	-5%
O=C(Nc1cccc(O)c1)c1c(O)c2ccccc2[nH]c1=O	?	·	?	?	·	3.8µM*
N#C/C(=C(/O)c1ccco1)c1nc2ccccc2s1	14%	-9%	3.2µM*	2.2µM*	25%	8.5µM*
Cc1nc2c(C(=O)NCc3ccccc3Cl)cnn2c(C)c1Cc1c(F)cccc1Cl	·	·	·	·	·	-3%
O=C(O)c1cccc(OCc2ccccc2Cl)c1	4%	2%	?	?	·	9.5µM*
CCN(Cc1ccccc1)c1ccc(/C=C(\C#N)c2ccccn2)cc1	?	·	1.4µM*	3.5µM*	·	7.6µM*
CCOC(=O)Cn1c(=O)n(C2CCCCC2)c2nc(-c3ccc(Cl)cc3)nc(C(N)=O)c21	·	·	·	·	·	1%
Cc1ccc2cccc(OC(=O)/C=C\c3ccccc3)c2n1	-1%	-1%	-3%	-2%	·	6%
COc1ccc(N=CC2=C(O)CCCC2=O)cc1	?	-8%	15%	1%	28%	?
O=C1/C(=C\c2ccncc2)CCc2ccccc21	-12%	·	-10%	0%	·	9.5µM*
Cc1ccc(CCNC(=O)CCCn2nc(C)c3c(C)n(-c4ccccc4)nc3c2=O)cc1	·	·	·	·	·	-10%
CCCOC1CCCN(C(=O)c2cc(COc3c(F)cccc3F)on2)C1 (stereo unspecified)	?	·	2.2µM*	2.8µM*	·	12µM*
O=C1c2ccccc2C(=O)c2cc(NC(=O)C3CC3)ccc21	?	-5%	2.2µM*	2.5µM*	11µM*	?
CCOC(=O)CN1C(=O)S/C(=C\c2ccc(-c3ccc(C(=O)O)c(Cl)c3)o2)C1=O	-2%	·	9%	-4%	·	-9%
Cc1nc2ccccc2c2nc3ccccc3n12	?	2%	3%[1.84 µM]	7%	4%	?
CC(C)c1ccc(NC(=O)CN2C(=O)c3cccc4cccc2c34)cc1	·	·	·	·	·	2%
Cc1ccc(NC(=O)/C=C/c2ccc([N+](=O)[O-])s2)c(C)c1	?	4%	-39%	-17%	-102%	2%
